Compound activity from PubChem BioAssay.
D2 ag-1: activates the human D2 dopamine receptor | activation, % at 2 µM | P14416 | AID 485358 | hit rate 0.53% among 340,000 | HEK293 T-REx D2 cells, calcium flux agonist mode;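 active = activation over 3 SD above normal in the single-dose calcium agonist read, cut at about 30% in these data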
Target sequence (P14416 whole entry, looked up): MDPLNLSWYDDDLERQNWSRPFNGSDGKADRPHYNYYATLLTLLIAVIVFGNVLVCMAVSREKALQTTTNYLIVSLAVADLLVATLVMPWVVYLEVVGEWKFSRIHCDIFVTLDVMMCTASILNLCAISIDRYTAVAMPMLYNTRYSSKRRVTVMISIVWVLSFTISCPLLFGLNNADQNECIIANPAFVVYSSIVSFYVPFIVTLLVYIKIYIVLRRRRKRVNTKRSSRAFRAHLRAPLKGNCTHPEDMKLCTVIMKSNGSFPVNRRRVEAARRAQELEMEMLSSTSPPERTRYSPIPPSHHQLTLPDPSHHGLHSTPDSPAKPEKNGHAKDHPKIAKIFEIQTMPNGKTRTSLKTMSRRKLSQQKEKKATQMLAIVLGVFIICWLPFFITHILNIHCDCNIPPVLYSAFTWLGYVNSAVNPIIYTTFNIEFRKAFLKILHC
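Agonism scored from kinetic calcium signal (1 read/sec, 180 s) following compound pin transfer, after a 10 s baseline. Cells: HEK293 Trex line expressing inducible D2 receptor coupled to calcium, dye-loaded after overnight culture at 30 C.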
D2 PAM-1: human D2 receptor positive allosteric modulation. P14416. DiscoveRx D2 beta-arrestin cells, luminescence, 90 min; 100% = 57 uM dopamine signal. potentiation, % (concentration not given with the values). hit rate 0.23% among 360,000. AID 624464; in the data active = potentiation above about 50%; inconclusive = mostly about 30% to 49%
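D2 cells co-treated with compound plus 50 nM dopamine (EC20) for 90 min at 37 deg C to detect potentiation. Beta-arrestin recruitment was read as enzyme-fragment luminescence after 1 h at ambient temperature. Full response was set by 57 uM dopamine.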
D2 ag-2: human D2 receptor agonism in beta-arrestin assay | activation, % (no concentration beside the values) | hit rate 0.084% among 360,000 | P14416 | DiscoveRx PathHunter D2 beta-arrestin, luminescence, 90 min; 100% = 57 uM dopamine signal; in the data active = activation above about 40%; inconclusive = between about 15% and that limit
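DiscoveRx PathHunter D2 beta-arrestin cells (2,100/well) attached overnight, then compound-stimulated 90 min at 37 C in HBSS/10 mM HEPES/0.1% Tween-20 buffer; beta-galactosidase complementation read by luminescence after 1 h at ambient temperature. Dopamine 57 uM final (EC100) as control.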
D2 PAM-2: D2 dopamine receptor (human) potentiation | potentiation, % at 10 µM | P14416 | AID 485347 | hit rate 0.34% among 340,000 | HEK293 T-REx D2, calcium flux, EC20 dopamine potentiation;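 active = potentiation over 3 SD above the plate norm, cut at about 30% in these data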
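Potentiation of an EC20 dopamine calcium response measured kinetically over 180 s, after a preceding 180 s compound-only read flagging agonists. Cells: inducible Hek293 Trex D2 line, 4000/well, cultured overnight at 30 C before dye loading.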
D2 antagonist: antagonists of human D2 dopamine receptor | hit rate 2% among 340,000 | HEK293 TREx D2 cells, calcium flux, dopamine EC80 | P14416 | inhibition, % at 10 µM | AID 485344; in the data active = inhibition above about 30%; inactive = below that, where a call was filed
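Tetracycline-induced HEK293 T-REx cells expressing D2 force-coupled to calcium signalling were dye-loaded, exposed to compound for 180 s, then challenged with an EC80 of dopamine; calcium flux was followed kinetically for a further 180 s.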
Numbers stand for hits; i = inactive; ? = inconclusive; nt = not tested or not shown. Shown are actives, neighbours in structure and some others; about 2.4% of the full set was active somewhere.

SMILES	D2 ag-1	D2 PAM-1	D2 ag-2	D2 PAM-2	D2 antagonist
Cc1cc(C)c(-c2csc(NC(=O)C3=COCCO3)n2)cc1C	i	i	i	i	31.8
COC(=O)CCC(=O)OC	nt	i	i	nt	nt
O=C(NCc1ccccc1)c1cc(C2CCCN(C(=O)C3CCCCC3)C2)on1 (configuration not stated)	nt	i	i	nt	nt
COc1ccc(CN2CCC(C(=O)c3ccc(Cl)cc3)CC2)cc1	i	i	i	i	35
COC(=O)c1c(NC(=O)COC(=O)[C@@H](NS(=O)(=O)c2ccc(C)cc2)C(C)C)sc2c1CCC2	i	i	i	i	i
Cc1cc(S(=O)(=O)Nc2cc3c(cc2N2CCOCC2)n(C)c(=O)n3C)ccc1F	i	nt	nt	i	nt
O=C(N/N=C/c1ccc(N2CCOCC2)s1)c1ccccc1Cl	i	i	i	i	i
COc1cc2c(cc1OC)C(CNC(=O)C=Cc1cc(OC)c(OC)c(OC)c1)C2 (configuration not stated)	nt	i	i	nt	nt
CCc1nc2c(OCc3cc(Cl)cc(Cl)c3)cccn2c1N(C)C(=O)CC(C)C	nt	i	i	nt	nt
Cn1c(CSCc2ccc(Cl)c(Cl)c2)nnc1SCC(=O)Nc1nccs1	i	69.6	?	i	i
CCc1ccc(CNC(=O)c2c(C)oc3ncn(CC(C)C)c(=O)c23)cc1	i	nt	nt	i	nt
Cc1ccc(N(C)S(=O)(=O)c2ccc(-c3coc(C)n3)cc2)cc1	i	nt	nt	i	nt
CCCN(CC(=O)Nc1ccccc1C)C(=O)c1ccc(C(=O)c2ccccc2)cc1	i	i	i	i	43
O=C(CNC(=O)c1ccc([N+](=O)[O-])cc1)N/N=C\c1ccc(OC(=O)c2ccccc2)cc1	i	i	i	i	59
COc1cc2c(cc1OC)-c1n[nH]c(=S)n1C(C)(C)C2	i	i	i	35.0	i
CCC(=O)N1c2ccc(S(=O)(=O)N3CCCCCC3)cc2CC1C (configuration not stated)	i	nt	nt	i	nt
CCOc1ncccc1C(=O)OCC(=O)NCc1ccc(C(=O)OC)cc1	nt	i	i	nt	nt
CCOC(=O)c1c(C)nn(-c2ccc(NC(=O)/C=C/C(=O)O)cc2)c1C	i	i	i	i	i
Cc1ccc(NC(=O)c2ccc(CSc3nccc(C)n3)cc2)cc1	i	i	i	i	31
O=C(NNc1nc2ccc(F)cc2s1)c1cccc(F)c1	i	i	i	i	40.7
Cc1cc(OC(C)C(=O)NC2CCN(Cc3ccccc3)CC2)c2c(C)cc(=O)oc2c1 (configuration not stated)	i	i	i	i	73
COc1ccc(-n2nc([N+](=O)[O-])c(=NCCc3ccc(Cl)cc3)n2O)cc1	i	87	i	i	i
COc1ccc(C(C)=O)cc1CC(=O)Nc1cccc(S(=O)(=O)N2CCOCC2)c1	i	i	i	i	32.8
Cn1c(=O)c(C(=O)CN2CCOCC2)c(N)n(Cc2ccccc2)c1=O	i	i	i	i	i
CNC(=O)CSc1nnc(COc2ccc([N+](=O)[O-])cc2)n1C	i	i	i	nt	76
SMILES	D2 ag-1	D2 PAM-1	D2 ag-2	D2 PAM-2	D2 antagonist
CCOC(=O)CCC(NC(=O)c1ccc(Nc2nc3ccccc3nc2C(=O)OCC)cc1)C(=O)OCC (configuration not stated)	nt	i	i	nt	nt
Cc1ccccc1N(C(=O)c1ccccn1)C(C(=O)NCc1ccccc1)c1cccnc1 (configuration not stated)	nt	i	i	36	nt
O=C(NCCSc1c[nH]c2ccccc12)c1c(F)cccc1F	i	i	i	i	i
CCN1CCCC(NC(=O)c2cc([N+](=O)[O-])ccc2OC)C1 (configuration not stated)	i	i	i	i	38.5
COc1cc(NC(=O)c2cc(-c3ccco3)on2)cc(OC)c1OC	i	i	i	i	33
COc1ccc2c(CN3CCCC3)cc(=O)oc2c1	nt	i	i	nt	nt
COC(=O)C1C(O)CCC2CN3CCc4c([nH]c5ccccc45)C3CC21 (configuration not stated)	i	i	i	i	50
COc1ccc(S(=O)(=O)NCC(=O)N(CC(=O)NCc2ccco2)C2CCCC2)cc1	i	i	i	i	46.7
Cc1cc2nc3c(=O)n(C4CCCCC4)c(=O)[nH]c3nc2cc1N	61.4	i	i	i	i
Cc1cc(NC(=O)CSc2ccccc2)no1	i	i	i	i	i
